PostGolgi ctrl = growth of the yeast control strain, post-Golgi counter-screen; AID 738; efflux-deficient yeast background strain, growth absorbance A615, 16 h; inhibition, % at 10 µM; actives 5% (n = 98,000)
PostGolgi yeast = growth inhibition of a yeast mutant, post-Golgi transport screen | post-Golgi transport phenotypic cell assay | inhibition, % at 10 µM | actives 0.9% (n = 98,000) | AID 739;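 also: yeast cells grown in 1536-well plates; yeast grown about 18 h at 30C before absorbance read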
CYP2C19 inhib = human CYP2C19 inhibition; CYP2C19 Supersomes, luciferin-H EGE luminescence, 30 min; inhibition, % at 5 µM; actives 21% (n = 96,000); AID 778;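 active = CYP2C19 inhibition above a set limit at 5 µM in the primary screen, cut at about 50% in these data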
Target sequence (P33261 whole entry, looked up): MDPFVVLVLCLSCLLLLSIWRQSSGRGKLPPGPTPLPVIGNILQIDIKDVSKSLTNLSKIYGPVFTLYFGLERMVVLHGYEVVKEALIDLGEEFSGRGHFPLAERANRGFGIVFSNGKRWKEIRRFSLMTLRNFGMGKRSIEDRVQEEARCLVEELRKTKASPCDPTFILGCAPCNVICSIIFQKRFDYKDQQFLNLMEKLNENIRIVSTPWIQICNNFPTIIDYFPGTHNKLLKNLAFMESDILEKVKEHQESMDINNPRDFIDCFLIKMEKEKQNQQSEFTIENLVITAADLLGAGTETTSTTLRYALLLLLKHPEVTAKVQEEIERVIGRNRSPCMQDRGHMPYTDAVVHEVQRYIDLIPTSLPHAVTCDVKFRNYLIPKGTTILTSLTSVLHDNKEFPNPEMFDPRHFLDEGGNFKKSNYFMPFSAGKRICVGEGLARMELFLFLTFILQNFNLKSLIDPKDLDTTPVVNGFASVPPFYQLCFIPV
CYP2C19 activ = activators of human cytochrome P450 2C19; P33261; 96,000 tested, under 10 active; recombinant CYP2C19, luciferin-H EGE luminescence; stronger effect = higher value; 0 = fully inhibited enzyme, 1 = untreated enzyme; activation factor at 5 µM;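 active = activation factor of at least 2 at 5 µM in the primary screen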
CYP2C9 activ = increases human cytochrome P450 2C9 activity. P11712. recombinant CYP2C9, luciferin-H conversion, luminescence; stronger effect = higher value; factor 1 = untreated enzyme, 0 = blocked. activation factor at 5 µM. actives 1.4% (n = 96,000);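 active = activation factor of 2 or more for CYP2C9 at a 5 µM dose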
CYP2C9 inh = blocks human cytochrome P450 2C9; P11712; CYP2C9 Supersomes, luciferin-H conversion, luminescence; inhibition, % at 5 µM; actives 20% (n = 96,000);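 active = blocking of liver enzyme CYP2C9 beyond about 50% at 5 µM, limit read from the data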
Numbers stand for hits; n = inactive. Compounds with a hit are over-represented: about 32% of the library has one in this group of screens. Rule as the data show it, unless noted: active = inhibition above about 30%; inactive = the rest.

SMILES	PostGolgi ctrl	PostGolgi yeast	CYP2C19 inhib	CYP2C19 activ	CYP2C9 activ	CYP2C9 inh
O=C(NC1CC1)c1cccc(Nc2ccc(-c3ccc4c(c3)OCCO4)nn2)c1	n	n	n	n	n	n
Cc1ccnc(NS(=O)(=O)c2ccc(N=CC3=C(O)CC(C)(C)CC3=O)cc2)n1	n	n	n	n	n	n
Cc1nc([N+](=O)[O-])c(N2CCN(C)CC2)n1Cc1ccccc1	n	n	n	n	n	n
COc1cccc(NC(=O)c2ccccc2-c2nc(-c3ccc(F)cc3)no2)c1	56	n	n	n	n	n
O=C(CSc1nnc(CNc2ccc(F)cc2)o1)N1c2ccccc2Sc2ccccc21	50	n	n	n	n	53
COc1ccc(N(CC(=O)N/N=C/c2ccco2)S(=O)(=O)c2ccccc2)cc1	n	n	60	n	n	n
Cc1cccc(NC(=O)CSc2nnc(-c3ccc(S(=O)(=O)N4CCCC4)cc3)o2)c1	n	n	n	n	n	66
O=C(c1cccc2ccccc12)N1CCN(CC2CC=CCC2)CC1 (stereo not given)	n	n	n	n	2.6	n
CCCn1c(SCC(=O)Nc2nccs2)nnc1-c1cccnc1	n	n	59.0	n	n	n
COc1ccc(CCNC(=O)CN(C2CCCCC2)S(C)(=O)=O)cc1OC	n	n	n	n	n	n
CCOC(=O)CSc1nnc(Cn2nnc(-c3ccccc3)n2)n1CC	n	n	n	n	n	n
Cc1nnc(SCC(=O)NC(C)c2ccccc2)[nH]c1=O (stereo not given)	n	n	n	n	n	n
O=S(=O)(Cc1cc(Sc2ccc(Cl)cc2)nc(-c2ccccc2)n1)c1ccccc1	n	n	65	n	n	81
CCOC(=O)c1cc2c(ccn2C)n1Cc1ccccc1C	n	n	n	n	n	n
CCC(c1nnnn1C(C)(C)CC)N(CCCO)Cc1cc2cccc(C)c2[nH]c1=O (stereo not given)	n	n	71	n	n	75
Cc1cc(C)nc(SCC(=O)N2CCCCC2)n1	n	n	n	n	n	n
CCc1nc2ccccc2c(C(=O)OCC(=O)NCCCN2CCCC2=O)c1C	n	n	n	n	n	n
CC(=O)N(CC1CCCO1)c1nnc(-c2ccccn2)s1 (stereo not given)	n	n	n	n	n	n
CCN(CC)C(=O)C1CC(=O)N(c2ccc(F)c(Cl)c2)C1 (stereo not given)	n	n	n	n	n	n
COc1ccc(CN2CCN(S(=O)(=O)c3ccc(F)cc3)CC2)cc1OC	n	n	n	n	n	n
CCOC(=O)N1CCN(C(=O)c2cc(C)no2)CC1	n	n	71	n	n	n
CCn1c2ccccc2c2cc(NC(=O)C(C)Oc3ccccc3)ccc21 (stereo not given)	n	n	61	n	n	n
COC(=O)CSc1nnc(-c2cccs2)n1-c1ccc(Cl)cc1	n	n	81	n	n	n
CCOc1ccc(-n2c(SCC(N)=O)nc3c(c2=O)SCC3)cc1	n	n	n	n	n	n
Cc1ccc(-n2nc(C(=O)NCc3ccc(C)o3)c3c4ccccc4n(C)c3c2=O)cc1	n	n	n	n	n	n
SMILES	PostGolgi ctrl	PostGolgi yeast	CYP2C19 inhib	CYP2C19 activ	CYP2C9 activ	CYP2C9 inh
Cc1nc(SC(C(=O)c2ccccc2)c2ccccc2)n[nH]1 (stereo not given)	n	n	78	n	n	n
COc1cccc(C(=O)COC(=O)C(C)N2C(=O)c3ccccc3C2=O)c1 (stereo not given)	n	n	n	n	n	n
Cc1[nH]c2c(Br)cccc2c1[C@H]1[C@@H](CC#N)C1(C)C	39	n	n	n	n	55
CCCn1nnc(NC(=O)c2sc3ccccc3c2Cl)n1	n	n	61	n	n	n
O=C(OCc1nc2ccccc2s1)[C@@H]1CCCN1S(=O)(=O)c1ccccc1F	n	n	n	n	n	n
C/C(Cn1nnc([N+](=O)[O-])n1)=N\NC(=O)c1ccccc1	n	n	n	n	n	n
CCn1cc(C(=O)N2CCN(Cc3ccc4c(c3)OCO4)CC2)c(=O)c2ccc(C)nc21	n	n	n	n	n	n
COc1cccc(NC(=O)c2ccccc2-c2nc(-c3ccccc3)no2)c1	42	n	n	n	n	n
O=C(Nc1ccc2c(c1)OCO2)c1ccc(S(=O)(=O)NCC2CCCO2)cc1 (stereo not given)	n	n	n	n	n	n
CSc1nnc(C)c(/C=C/Nc2ccc(F)cc2)n1	n	n	n	n	n	n
CC1(C)CC(=O)C2=C(C1)Nc1ccccc1NC2c1ccc2c(c1)OCO2 (stereo not given)	n	n	n	n	n	n
COC(=O)Cn1cc(C(=O)OC)cc(Br)c1=O	n	n	n	n	n	n
CC(C)(C)C(=O)Nc1nc(=S)ss1	n	n	n	n	n	92
O=C(CN(C(=O)CSc1nnc(COc2ccccc2)o1)c1ccc(F)cc1)NC1CCCC1	n	n	n	n	n	n
O=C(CSc1ccc2nnc(-c3ccccn3)n2n1)Nc1ccc2c(c1)OCO2	n	n	n	n	n	n
Oc1ccc(N2CCN(C(c3cccs3)c3nnnn3CCc3ccccc3)CC2)cc1 (stereo not given)	35.4	n	n	n	n	n
Cc1ccc2c(c1)c1c3n2CCCNC3CCC1 (stereo not given)	n	n	n	n	n	n
COCCn1c(C)cc(C(=O)CSc2nnc3ccccn23)c1C	n	n	70.6	n	n	n
O=C1C2Sc3[nH]c(=O)sc3C(c3ccccc3)C2C(=O)N1c1ccccc1 (stereo not given)	n	n	57	n	n	n
CCOC(=O)C1=C(C)OC(N)=C(C#N)C1c1ccc(C)o1 (stereo not given)	n	n	98	n	n	58
CC(C)NC(=S)NN(c1ccccc1)c1ccccc1	n	n	62	n	n	51
CCOC(=O)CSC1=C(C#N)C(c2ccccc2)C(C(C)=O)=C(C)N1 (stereo not given)	n	n	58	n	n	59
CCOC(=O)c1sc2nc(C(C)C)c3c(c2c1N)CC(C)(C)OC3	n	n	n	n	n	69.3
O=C(NCc1nc(-c2ccccc2)no1)c1cccs1	n	n	56	n	n	n
COCC(=O)Nc1nc2ccc(S(C)(=O)=O)cc2s1	n	n	62.6	n	n	76.9
SMILES	PostGolgi ctrl	PostGolgi yeast	CYP2C19 inhib	CYP2C19 activ	CYP2C9 activ	CYP2C9 inh
COc1ccc(CN2CCN(S(=O)(=O)c3ccc(F)cc3)CC2)c(OC)c1OC	n	n	86.8	n	n	n
CCCCNC(=O)CCn1c(=O)c2ccccc2n(CC(=O)Nc2ccccc2OCC)c1=O	n	n	n	n	n	75.4
CCc1nn(C(C)C(=O)NC(C)CCc2ccco2)c(=O)c2cc3occc3n12 (stereo not given)	n	n	60	n	n	77
O=C(c1ccc(Br)s1)N1CCN(C/C=C/c2ccccc2)CC1	n	n	n	n	n	n
CC(C)c1noc2ncc(C(=O)c3cc(Cl)cc(Cl)c3O)cc12	n	n	81	n	n	100
O=C(Cc1ccccc1)Nc1ccc(N2CCN(Cc3ccccc3F)CC2)cc1	n	n	n	n	n	n
